# Screens (PubChem)
# In the library only some 6.5% were active in any assay of this set; here they are far more common.
# Vaccinia Venus – qHTS for Stage-Specific Inhibitors of Vaccinia Orthopoxvirus: Venus Reporter Primary qHTS; actives 0.46% (n = 330,000); Potency, µM (top dose mostly 36.5 µM), for inactives: at the top dose activity change, negative = inhibition, most hits filed as inhibitors; Vaccinia virus Venus reporter expression, fluorescence; calls by dose curve; tested in A549 cells; further: potency means the concentration at half of the fitted maximal effect; nearly all actives have a fitted effect of over 30% in size
# HCMV antiviral – qHTS Assay for inhibitors of the human cytomegalovirus (HCMV) | AID 1259415, 2018 | actives 4.5% (n = 410,000) | activity change, negative = inhibition, % at 57.5 µM | HFF cells, HCMV-luciferase reporter, 72 h; hits give low values; in the data active means activity change below about -60%; inconclusive means no clear call, values can overlap the other calls; inactive means above about -39%
#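 Cell-based, HFFs, 1000 cells/well, 16 h 37C; cpds in DMSO + HCMV-luc, MOI 1 PFU/cell; 72 h 37C; OneGlo luminescence after 5 min RT; norm. to buffer vs Salinomycin 10uM.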
# LASV entry inh – qHTS for Inhibitors of binding or entry into cells for Lassa Virus; Lassa virus pseudotype entry inhibition, cell reporter; Potency, µM (top dose mostly 37.9 µM), for the others: top-dose activity change, negative = inhibition, actives largely listed as inhibitors; actives 1.2% (n = 300,000); calls by dose curve; tested in HEK293 cells; further: potency means the concentration at half of the fitted maximal effect; nearly all actives have a fitted effect of over 50% in size
# Marburg entry inh – qHTS for inhibitors of binding or entry into cells for Marburg Virus | actives 1.8% (n = 300,000) | AID 540276, 2011 | Marburg virus pseudotyped entry inhibition, cell reporter | Potency, µM (doses to about 37.8 µM), for inactives: at the top dose activity change, negative = inhibition, hits mostly inhibitors; calls by dose curve; tested in HEK293 cells; further: potency means the concentration at half of the fitted maximal effect
# Vaccinia mCherry – qHTS for Stage-Specific Inhibitors of Vaccinia Orthopoxvirus: mCherry Reporter Primary qHTS | Vaccinia virus mCherry reporter infection, fluorescence | Potency, µM (top dose mostly 36.5 µM), inactives show at the top dose activity change, negative = inhibition, actives largely listed as inhibitors | actives 0.63% (n = 310,000); calls by dose curve; tested in A549 cells; further: potency means the concentration at half of the fitted maximal effect; nearly all actives have a fitted effect of over 35% in size
# FMDV antiviral – High Throughput Screening for Foot and Mouth Disease Virus Antivirals. FMDV antiviral cell-based qHTS. Potency, µM (doses to about 57.9 µM), without a hit: top-dose activity change, negative = inhibition, most hits filed as inhibitors. actives 1.2% (n = 410,000). AID 1159524, 2015; calls by dose curve; tested in HEK293T cells; further: read-out not given here; potency means the concentration at half of the fitted maximal effect; nearly all actives have a fitted effect of over 45% in size
# Active calls of the source: *; i = inactive; ? = inconclusive; / = no result given; ! = not active in a repeat; [ ] = remark or other dose. On the % scale 0 is the no-effect control and ±100 the full control effect.
SMILES,Vaccinia Venus,HCMV antiviral,LASV entry inh,Marburg entry inh,Vaccinia mCherry,FMDV antiviral
COc1ccc(NC(=O)Nc2cccc(Cl)c2Cl)c(OC)n1,23%,-70*,-9%[46.1 µM],?,16%,17%
Cc1nc(S(=O)(=O)N2CCOCC2)c(C#N)c(C)c1Cl,-6%,-105*,-11%,-33%[46.1 µM],-17%,-5%
COc1ccc([C@H]2C[C@H](O)[C@@H](n3cc(COC(=O)c4ccccc4)nn3)CN2CC2CCCCC2)cc1,?,-90*,?,/,-26%,?
CC(=O)c1ccc(-c2ccc(C(=O)NCC(c3ccc(F)cc3)N3CCOCC3)o2)cc1 (stereo unspecified),-13%,5,-13%,?,-17%,-16%
COC(=O)C1=CN(C(C)C)C=C(C(=O)OC)C1c1cc(Br)c(OC)c(OC)c1,/,0,4.1µM*,?,/,?
COC(=O)c1sc2ncccc2c1OCc1cccc(Cl)c1,/,-102*,-12%,7%,/,15%
C[C@@H]1CN([C@H](C)CO)C(=O)c2c(c3ccccc3n2C)-c2ccccc2CO[C@@H]1CN(C)S(=O)(=O)c1cccs1,-24%,-81*,/,/,?,-24%
CCCN1C(=O)C[C@H](S(=O)(=O)c2ccccc2)[C@H]1c1ccccc1OC,/,-9,/,/,/,/
Cc1ccc([S+](=O)([O-])N[C@@H]2COC(=O)CC=C[C@H](C)COC(=O)N[C@@H](C)C(=O)CC=C[C@H]2C)cc1,/,/,/,11%[14.2 µM],/,/
Oc1ccccc1Nc1nc(NCC2CCCO2)c2ccccc2n1 (stereo unspecified),/,-12,?,15µM*,/,?
CCOc1ccc(C(=O)N/N=C(/C)C2C(=O)c3ccccc3C2=O)cc1,-7%,40,12%,?,i,-29%
COc1ccc(CCn2c(C)cc(C(=O)CN3C(=O)C(=O)N(Cc4ccco4)C3=O)c2C)cc1,/,-16,/,/,/,-22%
CN(C)S(=O)(=O)n1cc(/C=C(\NC(=O)c2ccccc2)C(=O)NCCCn2ccnc2)c2ccccc21,-1%,-35,1%[46.1 µM],-2%[46.1 µM],4%,41%
CN(C)CCCN1C(=O)c2cccc3c([N+](=O)[O-])ccc(c23)C1=O,137%,-25,?,1.8µM*,i,?
Cc1nc2ccccn2c1-c1csc(NCc2ccco2)n1,/,-12,?,-15%,/,?
CCOC(=O)Cc1csc(NC(=O)CC(C)(C)C)n1,-3%,121,7.1µM*,?,-10%,23%
CC(C)CNC(=O)Cn1c(=O)c2c(ncn2CC(C)C)n(Cc2ccccc2)c1=O,0%,-67*,?,-7%[46.1 µM],0%,18%
O=C(c1cnn(-c2nccc(-c3ccccc3C(F)(F)F)n2)c1C1CC1)N1CCN(CCO)CC1,3%,/,/,/,-8%,-7%
CCc1ccc(C2CC(=O)c3c([nH]c(C(=O)OCCOc4ccccc4)c3C)C2)cc1 (stereo unspecified),-16%[7.34 µM],-73*,?,?,i[7.34 µM],?
COC(=O)CCN(Cc1ccc(OC)cc1OC)S(=O)(=O)c1ccccc1Br,/,3,/,/,/,/
O=C(NCCN1CCNC1=O)c1ccc2sc([C@H]3C[C@H](O)[C@@H](CO)O3)nc2c1,9%,1,/,/,12%,-12%
COc1ccc(-n2cccc2/C=C2/NC(=O)N(c3cccc(Cl)c3)C2=O)cc1,-12%,41,6%,10%,-23%,5%
COc1cc(SC)ccc1C(=O)Nc1ccon1,/,-107*,?,12%,/,53%
COc1ccc(NC(=O)/C=C/c2cc(Br)ccc2OC)cc1,-16%,-29,-5%,12%,/,-2%
O=C(Nc1ccncc1)c1cccn(Cc2ccccc2)c1=O,-12%,-75*,-27%[46.1 µM],?,i,?
SMILES,Vaccinia Venus,HCMV antiviral,LASV entry inh,Marburg entry inh,Vaccinia mCherry,FMDV antiviral
CC(=O)C1CCC2C3CCC4=CC(=O)CC[C@@]4(C)C3CC[C@]12C (stereo partly specified),-9%,/,/,/,-10%,22µM*
CC(C)Cc1nnc(NC(=O)CCC(=O)NC2CC2)s1,/,5,/,/,/,-10%
Cc1ccc(N(CC2=NCCN2)c2cccc(O)c2)cc1,-14%,-66*!,?,23µM*,-1%,-24%
Nc1ccc2c(c1)C(=NO)c1cc([N+](=O)[O-])ccc1-2,199%,-85*,2%,?,?,-19%
CCn1nc(C)cc1C(=O)NCCN1Cc2ccccc2OC(c2ccccc2F)C1 (stereo unspecified),-7%,/,/,/,-20%,?
CCCCn1c(SCC(=O)N2CCC(C)CC2)nc2ccsc2c1=O,/,?,14%,8.2µM*,/,?
O=c1cc(C(Cl)(Cl)Cl)oc2c1ccc1ccccc12,-29%,-105*,?,2.1µM*,?,14µM*
Cc1cc(C(=O)NNC(=O)c2ccc(Cl)c(S(N)(=O)=O)c2)c(C)o1,-2%,14,7%[46.1 µM],-2%[46.1 µM],i,-4%
Cn1c(N2CCN(S(=O)(=O)c3ccc(Cl)cc3)CC2)nc2ccccc21,-6%,-61*,-24%,-22%[46.1 µM],-3%,?
Cc1nn(-c2ccccc2)c(-n2cccc2)c1C(=O)NCCc1ccc(Cl)cc1,-13%,-100*,-7%[46.1 µM],-31%[46.1 µM],-20%,?
COc1ccc(CCNc2ccc(C(CC(N)=O)NC(=O)c3ccc(Br)cc3)cc2[N+](=O)[O-])cc1 (stereo unspecified),13µM*,-72*,/,/,-19%,-25%
COc1cc(-c2nnc(-c3ccccc3)o2)cc(OC)c1OC,-18%,27,?,?,-1%,-16%
OC[C@H]1O[C@H](c2ccccc2)C=C[C@H]1O,/,/,/,-8%[14.2 µM],/,/
O=C(O)c1cccs1,-4%,/,/,/,-11%,/
Cn1nccc1C(=O)Nc1ccc(Cl)cc1,-8%,17,9%,3%,0%,/
CCOC(=O)/C(=C/c1c(C)n(C)c2ccc([N+](=O)[O-])cc12)C(C)=O,-6%,-85*,-13%,?,i,13µM*
CCn1c(/C(C#N)=C/c2ccccc2Cl)nc2ccccc21,8%,-73*,-12%[46.1 µM],/,8%,-17%
CC1CC(C)C(=O)C(C(CC2CC(=O)NC(=O)C2)OC(=O)CC(=O)c2ccccc2)C1 (stereo unspecified),1.8µM*,-98*,?,?,4µM*,-24%
Cc1ccc(Nc2c(-c3ccc(C)s3)nc3cccc(C)n23)cc1,-13%,/,/,/,-23%,/
COc1ccc(Nc2ncnc3scc(-c4ccc(F)cc4)c23)cc1,-1%,-35,-18%[46.1 µM],/,-14%,?
CCOC(=O)N1C(=O)C[C@H](C(=O)N2CCOCC2)[C@H]1c1ccc(OC)cc1,/,-14,/,/,/,/
